Assay results: PubChem BioAssay (Tox21)
Records with an inconclusive call do not appear. Active and inactive are the calls of the source. Unless noted, calls follow the shape of the dose curve; as a rule, active = well fitted curve in the direction sought with a large enough effect in the repeat runs; inconclusive = weak or mixed curves; inactive = no such curve, though single readings can be large; an effect the other way counts as inactive or inconclusive.

Assays:
[1] = qHTS assay for small molecule agonists of the p53 signaling pathway (AID 651631; calls by dose curve; also: nearly all actives have a fitted effect of over 15% in size)
Outline: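 HCT-116 p53RE-bla reporter line, 16 h compound treatment at 37 °C, then fluorescence after 2 h with B/G FRET substrate.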

[2] = qHTS assay for small molecules that induce genotoxicity in human embryonic kidney cells expressing luciferase-tagged ATAD5 (AID 651632); also: nearly all actives have a fitted effect of over 15% in size
Outline: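 Cells were seeded at 2,000 per well, dosed with compound, and incubated 16 hr at 37C in 5% CO2. Luciferase activity was then quantified after a 30 min room-temperature incubation with Amplite.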

[3] = qHTS assay for small molecule agonists of the p53 signaling pathway - cell viability (AID 651633; calls by dose curve;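 also: p53RE-bla HCT reporter cells with a stable beta-lactamase p53 reporter; series mostly up to about 83 µM; nearly all actives have a fitted effect of over 30% in size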)
Outline: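 p53RE-bla cells, seeded at 4,000 per well and rested 5 h at 37 C/5% CO2, received compounds in DMSO for 16 h at 37 C. CellTiter-Glo was then added, and luminescence was read after 30 min at room temperature to gauge cytotoxicity.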

[4] = qHTS assay for small molecules that induce genotoxicity in human embryonic kidney cells expressing luciferase-tagged ATAD5 - cell viability (AID 651634; calls by dose curve; also: nearly all actives have a fitted effect of over 25% in size)
Outline: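 Cells (HEK293T, luciferase-tagged ATAD5) are seeded at 2,000 per well, dosed with compound or DMSO vehicle, and incubated 15.5 hr at 37C and 5% CO2. CellTiter-Fluor is added for 30 min before fluorescence is measured.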

[5] = qHTS assay for small molecule disruptors of the mitochondrial membrane potential - cell viability (AID 720634; calls by dose curve;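 also: human HepG2 liver cancer cells; series mostly up to about 83 µM; nearly all actives have a fitted effect of over 20% in size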)
Outline: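 Cytotoxicity was measured by ATP quantitation in HepG2 wells that had first been treated with compound for 1 hr and stained with m-MPI dye; CellTiter-Glo incubation was 30 min at room temperature.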

[6] = qHTS assay to test for compound auto fluorescence at 590 nm (red) in HepG2 cells (AID 720674)
Outline: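 Intrinsic compound fluorescence in the red window (Ex/Em 540/590 nm) is measured in attached HepG2 cells exposed for 1 hr, DMSO vehicle as baseline, benchmarked to Rose Bengal sodium.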

[7] = qHTS assay to test for compound auto fluorescence at 535 nm (green) in HepG2 cells (AID 720675)
[8] = qHTS assay to test for compound auto fluorescence at 460 nm (blue) in HEK293 cells (AID 720678)
Outline: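 Blue-channel (Ex/Em 405/460 nm) intensity measured in HEK293 cultures after overnight compound exposure at 37C; signal expressed relative to triamterene. Cells plated 2,000 per well in 10% dialyzed FBS medium and allowed 4-5 hr to attach.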

[9] = qHTS assay to test for compound auto fluorescence at 590 nm (red) in HEK293 cells (AID 720679)
Outline: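 Red-channel autofluorescence (Ex/Em 540/590 nm; Rose Bengal sodium reference) was measured after overnight 37C, 5% CO2 exposure of attached HEK293 cells, 2,000 per well in medium with 10% dialyzed FBS.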

[10] = qHTS assay to test for compound auto fluorescence at 535 nm (green) in HEK293 cells (AID 720680)
[11] = qHTS assay to test for compound auto fluorescence at 460 nm (blue) in HEK293 cell free culture (AID 720681)
Outline: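 Test compounds were pinned into cell-free culture medium (DMEM with 10% FBS) and fluorescence was read directly at Ex/Em 405/460 nm. Signals were expressed as fluorescence equivalents of triamterene, with DMSO vehicle as control.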

[12] = qHTS assay to test for compound auto fluorescence at 535 nm (green) in HEK293 cell free culture (AID 720682)
Outline: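 Steps: dispense DMEM/10% FBS into empty wells; pin in compound or DMSO; measure fluorescence at 485/535 nm. Values are fluorescein equivalents.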

[13] = qHTS assay to test for compound auto fluorescence at 590 nm (red) in HEK293 cell free culture (AID 720683)
Outline: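 Tox21 10K library compounds were pinned into cell-free DMEM with 10% FBS and fluorescence was read at excitation 540 nm. Activity is expressed as Rose Bengal sodium equivalency.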

[14] = qHTS assay to test for compound auto fluorescence at 590 nm (red) in HepG2 cell free culture (AID 720684)
Outline: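 Readout: intrinsic compound fluorescence at 590 nm emission after 540 nm excitation, scaled to Rose Bengal sodium. Matrix was cell-free MEM with 10% FBS; DMSO vehicle wells served as control.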

[15] = qHTS assay to test for compound auto fluorescence at 460 nm (blue) in HepG2 cell free culture (AID 720685)
Outline: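 Cell-free plates of MEM plus 10% FBS received 23 nL compound or DMSO vehicle; blue-channel (405/460 nm) intensity scored against triamterene as reference fluorophore.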

[16] = qHTS assay to test for compound auto fluorescence at 535 nm (green) in HepG2 cell free culture (AID 720686)
[17] = qHTS assay to test for compound auto fluorescence at 460 nm (blue) in HepG2 cells (AID 720687)
Outline: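 Cells (2,000/well in MEM with 10% FBS) attached overnight at 37 C, then were exposed to compound or DMSO for 1 hr at 37 C, 5% CO2. Fluorescence read at Ex/Em 405/460 nm, expressed as triamterene-equivalent signal.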

[18] = biological target: Glucocorticoid receptor (Homo sapiens) (UniProt P04150); test: qHTS assay to identify small molecule agonists of the glucocorticoid receptor (GR) signaling pathway (AID 720691; active = well fitted activation curve with a large enough effect in the signal ratio in the repeat runs, not every such curve was filed as active; the % refers to the signal ratio)
Chain of Glucocorticoid receptor (Homo sapiens) (P04150 whole entry, looked up): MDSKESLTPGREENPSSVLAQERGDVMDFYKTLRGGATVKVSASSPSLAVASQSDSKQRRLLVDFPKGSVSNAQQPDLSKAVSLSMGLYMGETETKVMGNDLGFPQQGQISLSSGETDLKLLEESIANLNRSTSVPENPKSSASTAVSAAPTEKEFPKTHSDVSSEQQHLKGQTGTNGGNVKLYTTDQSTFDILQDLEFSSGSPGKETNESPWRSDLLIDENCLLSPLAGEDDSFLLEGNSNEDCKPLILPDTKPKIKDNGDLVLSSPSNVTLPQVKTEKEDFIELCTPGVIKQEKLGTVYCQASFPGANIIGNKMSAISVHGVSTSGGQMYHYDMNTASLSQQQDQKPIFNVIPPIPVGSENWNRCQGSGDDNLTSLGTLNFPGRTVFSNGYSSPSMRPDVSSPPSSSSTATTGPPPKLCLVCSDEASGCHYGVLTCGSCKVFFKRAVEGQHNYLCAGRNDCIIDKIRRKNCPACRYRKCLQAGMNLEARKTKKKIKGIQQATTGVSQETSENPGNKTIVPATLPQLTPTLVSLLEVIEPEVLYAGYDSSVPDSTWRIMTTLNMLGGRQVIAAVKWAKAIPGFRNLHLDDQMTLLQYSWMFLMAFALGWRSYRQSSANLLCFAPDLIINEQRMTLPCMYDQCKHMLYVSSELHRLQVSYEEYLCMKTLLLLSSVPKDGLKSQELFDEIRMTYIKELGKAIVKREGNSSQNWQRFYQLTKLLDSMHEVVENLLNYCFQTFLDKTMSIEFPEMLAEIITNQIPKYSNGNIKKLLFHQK
Outline: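 Steps: seed GR-bla HeLa cells, incubate 4 h at 37 C/5% CO2; pin-transfer DMSO-dissolved compounds; incubate 18 h at 37 C; add LiveBLAzer B/G FRET substrate; after 2 h at room temperature, measure fluorescence.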

[19] = biological target: Glucocorticoid receptor (Homo sapiens) (UniProt P04150); test: qHTS assay to identify small molecule antagonists of the glucocorticoid receptor (GR) signaling pathway (AID 720692; active = well fitted inhibition curve with a large enough effect in the signal ratio in the repeat runs, not every such curve was filed as active; the % refers to the signal ratio)
Outline: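 Antagonism was scored as loss of dexamethasone-driven (5 nM final) reporter signal in HeLa cells bearing a glucocorticoid response element–beta-lactamase construct, after 18 h compound exposure at 37 C and 2 h FRET substrate loading.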

[20] = qHTS assay for small molecule disruptors of the mitochondrial membrane potential (AID 720635)
Outline: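 HepG2 cells (2,000/well) attached overnight at 37C, then took compound for 1 hr at 37C, 5% CO2. Mito-MPS dye was added for 30 min; fluorescence was read at 490/535 nm (monomers) and 540/590 nm (aggregates).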
% is scaled to controls: 0 for no effect and ±100 for the full control effect.

Cc1ccsc1/C=C/C1=NCCCN1C
inactive: outcome [1] | Potency [2] | outcome [3] | Potency [4] | outcome [5] | fluorescence, relative to Rose Bengal [6] 0.162% [at 18.6 µM] | fluorescence, % of fluorescein control [7] 0.0988% [at 18.6 µM] | fluorescence, % of triamterene [8] -0.421% [at 18.6 µM] | fluorescence, % of fluorescent control [9] -1.08% [at 18.6 µM] | fluorescence, % of fluorescein [10] 0.007% [at 18.6 µM] | fluorescence, % of fluorescent control [11] -0.0198% [at 18.6 µM] | activity change [12] 0.0151% [at 18.6 µM] | fluorescence, % of fluorescent control [13] -0.0392% [at 18.6 µM] | fluorescence, % of Rose Bengal [14] -0.469% [at 18.6 µM] | fluorescence, % of fluorescent control [15] -0.0937% [at 18.6 µM] | fluorescence, % of fluorescein control [16] -0.205% [at 18.6 µM] | fluorescence, % of fluorescent control [17] 0.164% [at 18.6 µM] | Potency [18] | outcome [19]

CCCCOCCOC(=O)COc1nc(Cl)c(Cl)cc1Cl
inactive: outcome [1] | Potency [2] | outcome [3] | Potency [4] | outcome [5] | outcome [6] | outcome [7] | outcome [8] | outcome [9] | outcome [10] | outcome [11] | outcome [12] | outcome [13] | outcome [14] | outcome [15] | outcome [16] | outcome [17] | Potency [18] | outcome [19]

CCCCCOC(=O)CCC
inactive: outcome [1] | Potency [2] | outcome [3] | Potency [4] | outcome [5] | outcome [6] | outcome [7] | outcome [8] | outcome [9] | outcome [10] | outcome [11] | outcome [12] | outcome [13] | outcome [14] | outcome [15] | outcome [16] | outcome [17]

CCOC(=O)/C=C/c1ccccc1
inactive: outcome [1] | Potency [2] | outcome [3] | Potency [4] | outcome [5] | Potency [20] | outcome [6] | outcome [7] | outcome [10] | outcome [11] | outcome [13] | outcome [15] | outcome [16] | outcome [17]

Cc1cc2cc3c(C)cc(=O)oc3c(C)c2o1
inactive: outcome [1] | Potency [2] | outcome [3] | Potency [4] | outcome [5] | fluorescence, relative to Rose Bengal [6] 0.738% [at 18.6 µM] | fluorescence, % of fluorescein control [7] -0.0056% [at 18.6 µM] | fluorescence, % of triamterene [8] 1.9% [at 18.6 µM] | fluorescence, % of fluorescent control [9] 0.0391% [at 18.6 µM] | fluorescence, % of fluorescein [10] 0.0223% [at 18.6 µM] | fluorescence, % of fluorescent control [11] 1.37% [at 18.6 µM] | activity change [12] -0.0015% [at 18.6 µM] | fluorescence, % of fluorescent control [13] 0.147% [at 18.6 µM] | fluorescence, % of Rose Bengal [14] -0.0947% [at 18.6 µM] | fluorescence, % of fluorescent control [15] 1.64% [at 18.6 µM] | fluorescence, % of fluorescein control [16] -0.0028% [at 18.6 µM] | fluorescence, % of fluorescent control [17] 1.96% [at 18.6 µM]

Oc1cn2c(n1)Nc1ccc(Cl)c(Cl)c1C2
inactive: outcome [1] | Potency [2] | outcome [3] | Potency [4] | outcome [5] | outcome [6] | outcome [7] | outcome [8] | outcome [9] | outcome [10] | outcome [11] | outcome [12] | outcome [13] | outcome [15] | outcome [17] | Potency [18]

COc1ccc(Br)c(C)c1
inactive: outcome [1] | Potency [2] | outcome [3] | Potency [4] | outcome [5] | Potency [20] | outcome [6] | outcome [7] | outcome [10] | outcome [13] | outcome [14] | outcome [15] | outcome [16] | outcome [17]

CN1CCN(CC(=O)N2c3ccccc3C(=O)Nc3cccnc32)CC1
inactive: outcome [1] | Potency [2] | outcome [3] | Potency [4] | outcome [5] | outcome [6] | outcome [7] | outcome [8] | outcome [9] | outcome [10] | outcome [11] | outcome [12] | outcome [13] | outcome [14] | outcome [15] | outcome [16] | outcome [17] | Potency [18]
